In PubChem BioAssay AID2289 (National Center for Advancing Translational Sciences (NCATS), 2010):
Out of some 340,000 compounds screened, about 3,300 (0.97%) were called active. About 9% were inconclusive and are not listed. The call rests on the fitted dose curve; in most records, active means well fitted inhibition curve with a large enough effect; inconclusive means small, poorly fitted or top-dose-only effect, or effect the other way; inactive means flat fitted curve, though single readings scatter. The list shows a part of the results.

assay: qHTS Assay for Modulators of miRNAs and/or Inhibitors of miR-21; conditions: HeLa miR-21-FLuc reporter, luciferase luminescence, 48 h; actives lower the signal; further: nearly all actives have a fitted effect of over 55% in size
Procedure, shortened: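 HeLa cells endogenously expressing miR-21, stably carrying CMV-driven firefly luciferase with a downstream miR-21 binding site, 2000 cells/well. Titrations up to approximately 40 uM, 48 hours; luciferase luminescence read.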
Potency means the concentration at half of the fitted maximal effect.

Potency, active:
CCOC(=O)c1sc(NC(=O)c2sccc2C)cc1C 0.369 µM
CCOC(=O)c1sc(NC(=O)C2CCC2)cc1C 4.65 µM
CCOC(=O)c1sc(NC(=O)c2ccccc2)cc1C 0.521 µM
COc1ccc2[nH]c(=O)c(CNc3ccccc3C)cc2c1 7.36 µM
O=C(N=Nc1c(O)n(Cc2ccccc2)c2ccccc12)c1ccc(O)cc1 6.56 µM
O=C(CSCc1c(F)cccc1F)Nc1ccccc1 5.85 µM
Cc1ccc(NC(=O)CSCc2ccc(F)cc2)cc1 6.56 µM
O=C(CSCc1ccccc1)Nc1cccc(F)c1 13.1 µM
O=C(CSCc1ccccc1)Nc1ccc(F)c(F)c1 14.7 µM
NC(=O)c1cccnc1Nc1cccc([N+](=O)[O-])c1 6.56 µM
O=C(NCCc1ccccc1F)c1cccc2cccnc12 3.29 µM
Cc1ccc(Nc2ncccc2C(N)=O)cc1 1.65 µM
Cc1ccc(NC(=O)c2cccc3cccnc23)cc1 3.69 µM
Cc1ccc(Nc2ncccc2C(N)=O)cc1[N+](=O)[O-] 3.29 µM
Cc1cc(Cl)ccc1Nc1ncccc1C(N)=O 2.07 µM
O=C(COc1ccccc1[N+](=O)[O-])Nc1ccc2c(c1)OCO2 3.29 µM
CCOC(=O)/C=C(\C)N1N=C(c2ccccc2)CC1c1ccccc1 (stereo unspecified) 2.33 µM
O=C(Nc1ccc(N=Nc2ccccc2)cc1)c1ccccc1Cl 1.04 µM
NC(=O)c1cnn(-c2ccc3ccccc3c2)c1N 16.5 µM
CCCn1c(SCc2nc3ccccc3s2)n[nH]c1=O 6.56 µM
COc1ccnc(Oc2ccc3ccccc3c2)c1C#N 2.93 µM
O=C(Cc1ccc(Cl)cc1)c1ccc(O)cc1 5.21 µM
Cc1nc(C#N)c(N/N=C/c2cccc(Cl)c2)o1 7.36 µM
O=C(NC1CCCCC1)c1ccc(-c2ccccc2[N+](=O)[O-])o1 1.17 µM
N=c1cc(C2(O)CCCCC2)n2c(nc3ccccc32)s1 0.185 µM
COCCCNc1oc(/C=C/c2ccccc2)nc1C#N 0.464 µM
O=C(CCC1CCCN(C(=O)Cc2cccc(F)c2)C1)N1CCN(c2ccccn2)CC1 (stereo unspecified) 16.5 µM
Clc1ccc(-c2nnc(N3CCOCC3)o2)cc1 18.5 µM
Cc1ccc(-c2nnc3ccccc3c2C(=O)Nc2ccc(F)cc2)cc1 6.56 µM
CCc1cc(C(=O)NNC(=S)Nc2ccccc2C)cs1 2.07 µM
NC(=O)c1sc2nc(-c3ccccc3)ccc2c1N 1.85 µM
CCOC(=O)C1=NN(c2ccc(Cl)cc2)C(=O)C1 6.56 µM
O=c1[nH]c(COc2ccc(Br)cc2Cl)nc2ccccc12 2.61 µM
Cc1cc2nc(N)sc2cc1[N+](=O)[O-] 14.7 µM
COc1cc(/C=N/O)ccc1OCc1ccccc1Cl 2.93 µM
O=[N+]([O-])c1ncccc1OCc1ccc(Cl)c(Cl)c1 7.36 µM
COc1ccc(OCC(=O)Nc2cc(-c3nc4ccccc4s3)ccc2C)cc1 4.65 µM
O=C(CC(Nc1ccc(F)cc1)C(=O)OCC(=O)c1cccs1)c1ccccc1 (stereo unspecified) 3.29 µM
O=[N+]([O-])c1ccccc1-c1nc(-c2ccc(Br)o2)no1 1.47 µM
O=C(NC1CCCC1)c1cc(-c2ccccc2Cl)on1 1.65 µM
COC(=O)c1c(-c2cccs2)csc1NC(=O)COc1ccccc1 7.36 µM
CCC(C)NC(=O)Cn1c(COc2ccc(Cl)cc2Cl)nc2ccccc21 (stereo unspecified) 8.26 µM
Cc1ccc2cc3cc(C(=O)N4CCCCCC4)oc3nc2c1 0.261 µM
CCCc1nnc(NC(=O)Nc2ccccc2OC)s1 16.5 µM
O=S(=O)(Cc1cc(-c2ccccc2)no1)c1ccccc1 14.7 µM
CC(/C=N/NC(=O)Cc1cccs1)=C\c1ccccc1 6.56 µM
O=C(/C=C/c1ccc(-c2ccc(F)cc2)o1)N1CCCC1 5.85 µM
COc1ccc(C(C#N)N2N=C(c3ccccc3)CC2c2ccccc2)cc1OC (stereo unspecified) 10.4 µM
CCc1ccc(NC(=O)c2n[nH]c(=O)c3ccccc23)cc1 1.04 µM
O=C(c1ccc(F)cc1)c1ccc(N2CCCCC2)cc1 4.65 µM
COc1ccc(-n2cc(CN(C)CCO)c(-c3cccc(F)c3)n2)cc1 0.414 µM
Cc1ccc(OCC(=O)Nc2ccon2)c([N+](=O)[O-])c1 6.56 µM
O=C(CCCc1ccccc1)Nc1cccc(C(=O)O)c1 0.464 µM
COC(=O)c1cc2c(ccn2-c2ccc(F)cc2)n1Cc1ccc(OC(C)=O)cc1 18.5 µM
O=C(c1cnsn1)N1CCC(CO)(Cc2cccc(F)c2)CC1 14.7 µM
Cc1ccc2c(C)c(C(=O)N3CCCC(C(N)=O)C3)oc2c1C (stereo unspecified) 13.1 µM
Cc1ccc(OC(=O)c2cccc(S(=O)(=O)N(C)C)c2)c(-n2nc3ccccc3n2)c1 5.85 µM
COc1cc(Cl)cc(/C=C/c2ccc3ccccc3n2)c1OC(C)=O 0.414 µM
Nc1nc(CSC(=S)N2CCOCC2)nc(Nc2ccccc2)n1 3.69 µM
COc1ccc(OC)c(/C=N/N(C)c2ccccc2)c1 6.56 µM
O=C(c1cc(-c2cccc(Cl)c2)on1)N1CCCC1 3.69 µM
Fc1ccccc1Nc1nc2c(s1)CCc1ccccc1-2 0.464 µM
CCOc1ccc(-c2cn(-c3ccc(OC)cc3)c(SC)n2)cc1 2.93 µM
CC1CC1c1ccc(/C=C(\C#N)C(=O)Nc2ccccc2Cl)o1 (stereo unspecified) 14.7 µM
O=C(O)c1ccc(-c2nnc(-c3ccccc3)o2)cc1 0.329 µM
Cc1ccc(-c2nc3ccccn3c2Nc2ccc3c(c2)OCCO3)s1 1.85 µM
NNC(=O)c1cccc(COc2ccc3c(c2)CCC3)c1 0.185 µM
Cc1nnc(SCc2ccccc2)c2cc3sccc3n12 14.7 µM
C=CCNc1ncnc2c1cnn2-c1ccc(Cl)cc1 0.329 µM
Cc1cccc(C(=O)Nc2ccc3c(c2)ncn3C)c1 1.47 µM
CCC1CCCCN1CCCNC(=O)c1ccc2nc(N3CCC(C)CC3)sc2c1 (stereo unspecified) 0.0656 µM
Cc1c(Cl)cccc1NC(=O)c1noc2c1CCCC2 7.36 µM
CSc1ncc(-c2ccc(Cl)cc2)[nH]1 1.65 µM
CCOC(=O)c1cc(-c2ccccc2)sc1N 18.5 µM
CCCCC(=O)Nc1sc2c(c1C(N)=O)CCC2 11.7 µM
CC1(C(=O)Nc2nc3ccccc3s2)CC1(Br)Br (stereo unspecified) 8.26 µM
CCN(CC)CCN(C(=O)c1ccc2ncsc2c1)c1nc2cc3c(cc2s1)OCO3 1.04 µM
CC(C)(C)c1ccc(/C=C/C(=O)Nc2nncs2)cc1 0.369 µM
N/C(=N\OC(=O)c1ccc2ccccc2c1)c1ccncc1 0.585 µM
O=C(NC(=S)Nc1cnc2ccccc2c1)c1ccccc1 0.585 µM
O=[N+]([O-])c1ccccc1N/N=C1\CC2CC=CC12 (stereo unspecified) 16.5 µM
Cc1ccccc1OCc1nc2ccccc2n1C 1.04 µM
Cc1cnc(C(=O)Nc2ccc(C(C)C)cc2)cn1 1.65 µM
CCn1c(NCc2ccc3c(c2)OCO3)nc2ccccc21 16.5 µM
CC(=O)c1ccc(NC(=O)c2ccc(C)c(Br)c2)cc1 0.826 µM
COCc1cc(C)nc2sc(C(=O)Nc3ccccc3F)c(N)c12 18.5 µM
C/C(=N\NC(=O)c1nn(C)c(C)c1Br)c1cccc(NC(=O)c2ccc(F)cc2)c1 1.85 µM
COc1ccc(-c2coc3cc(O)ccc3c2=O)cc1OC 13.1 µM
Cc1ccc2cc(NC(=O)c3ccccc3C)ccc2n1 5.85 µM
Nc1nc(N2CCN(C(=O)c3ccco3)CC2)nc2ccccc12 14.7 µM
CCc1ccc(-n2nnc(-c3nc(-c4cccs4)no3)c2N)cc1 1.17 µM
Cc1ccc(-c2onc3ccc(C(=O)O)cc23)cc1 1.17 µM
COc1ccccc1CN=C1Nc2ccccc2CS1 5.85 µM
CN(C)c1ccc(/C=C(/C#N)C(=O)NCc2ccccc2)o1 14.7 µM
COc1ccc(CCN2CCCC(CN(C)C(=O)c3ccoc3)C2)cc1 (stereo unspecified) 6.56 µM
CCS(=O)(=O)c1ccc2oc(Nc3ccccc3Cl)nc2c1 1.85 µM
COc1ccccc1-c1cc(C(=O)N2CCOCC2)no1 2.93 µM
COc1cccc(COc2ccc3c(C)cc(=O)oc3c2)c1 2.07 µM
O=C(COC(=O)C1CC1)Nc1ccc(N=Nc2ccccc2)cc1 1.85 µM
Fc1ccccc1NC(=S)N/N=C/c1ccccc1Br 4.65 µM
Cc1ccc(C(=O)/C=C/c2ccc3c(c2)OCCO3)c(O)c1 18.5 µM
CC(/C=C/c1ccc(OCc2ccccc2)cc1)=N\O 2.07 µM
CCCn1cnc2cc(NCc3cccs3)ccc21 7.36 µM
O=C(CSc1cccs1)Nc1cccc2ccccc12 10.4 µM
Cc1nnc(NC(=O)c2cc3ccccc3o2)s1 8.26 µM
Cc1cccc(-c2noc(-c3cc(C(C)C)[nH]n3)n2)c1 0.464 µM
